Screening data (PubChem BioAssay)
ELG1 repair inh – qHTS screen for small molecules that inhibit ELG1-dependent DNA repair in human embryonic kidney (HEK293T) cells expressing luciferase-tagged ELG1. HEK293T ELG1-luciferase reporter, luminescence, 16 h; DNA damage induced by 5-fluorouridine. Potency, µM (series often up to 46.1 µM), most hits filed as inhibitors. 330,000 compounds, 2.3% hits; also: nearly all actives have a fitted effect of over 55% in size
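5-Fluorouridine DNA damage + compound/DMSO, 2,000 cells/well, 16 h, 37 °C/5% CO2. ONE-Glo, 30 min RT, luminescence. Readout = decrease in reporter signal.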
ELG1 genotox – qHTS screen for small molecules that induce genotoxicity in human embryonic kidney (HEK293T) cells expressing luciferase-tagged ELG1; Potency, µM (highest dose often 46 µM), most hits filed as activators; HEK293T ELG1-luciferase reporter, luminescence, 16 h; 330,000 compounds, 1.3% hits; also: nearly all actives have a fitted effect of over 60% in size
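Screening used a luciferase reporter fused to human ELG1 in HEK293T cells. Luminescence was read on a CCD plate imager after 16 hr exposure and 30 min ONE-Glo incubation.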
FLuc counter – qHTS profiling assay for firefly luciferase inhibitor/activator using purifed enzyme and Km concentrations of substrates (counterscreen for miR-21 project); purified FLuc, Km substrates, luminescence inhibition; 360,000 compounds, 6.9% hits; AID 588342, 2011; Potency, µM (series often up to 57.5 µM), hits mostly inhibitors; also: nearly all actives have a fitted effect of over 55% in size
Target sequence (P08659 whole entry, looked up): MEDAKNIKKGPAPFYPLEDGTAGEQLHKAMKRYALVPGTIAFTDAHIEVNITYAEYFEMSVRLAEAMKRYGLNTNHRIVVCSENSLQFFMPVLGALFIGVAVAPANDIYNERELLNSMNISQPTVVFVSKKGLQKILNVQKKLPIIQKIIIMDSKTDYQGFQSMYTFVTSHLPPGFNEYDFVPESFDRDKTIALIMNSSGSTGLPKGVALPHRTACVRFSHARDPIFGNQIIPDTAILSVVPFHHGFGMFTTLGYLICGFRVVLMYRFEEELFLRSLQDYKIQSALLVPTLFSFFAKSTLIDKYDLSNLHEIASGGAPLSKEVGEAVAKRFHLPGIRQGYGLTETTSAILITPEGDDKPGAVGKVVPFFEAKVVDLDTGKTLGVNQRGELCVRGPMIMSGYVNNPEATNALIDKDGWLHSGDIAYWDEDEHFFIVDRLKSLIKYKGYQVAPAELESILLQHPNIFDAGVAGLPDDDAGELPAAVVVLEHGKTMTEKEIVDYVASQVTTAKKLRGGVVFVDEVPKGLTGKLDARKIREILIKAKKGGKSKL
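Purified P. pyralis luciferase, 10 nM final, with Km-level 10 uM D-luciferin and 10 uM ATP in 50 mM Tris acetate pH 7.5, 10 mM Mg acetate, 0.01% Tween-20, 0.05% BSA; 6-point qHTS titration about 60 µM downward; luminescence read.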
SMN2 splice enh – qHTS Assay for Enhancers of SMN2 Splice Variant Expression | HEK293 SMN2-luciferase splicing reporter, luminescence, 30-36 h | Potency, µM (doses to about 46.1 µM), hits mostly activators | 210,000 compounds, 2.8% hits | AID 1458, 2008; also: nearly all actives have a fitted effect of over 55% in size
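HEK293 cells carry an SMN2 […]–luciferase reporter in which exon 7 inclusion puts luciferase in frame. Cells were plated 10-12 h before compound addition, then incubated 30-36 h at 37C. ONE-Glo luminescence was read; sodium butyrate at 4.5 mM final served as control.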
Rab9 prom act – qHTS Assay for Rab9 Promoter Activators | Huh7 Rab9 promoter-luciferase reporter, luminescence, 24 h | Potency, µM (top dose mostly 9.22 µM), usual class: activators | 320,000 compounds, 2.8% hits; also: nearly all actives have a fitted effect of over 60% in size
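Using Huh7 cells stably transfected with Rab9 promoter–luciferase, compounds were incubated 24 h at 37 °C, 5% CO2; luciferase luminescence was read 10 min after reagent addition.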
NPC1 prom act – qHTS Assay for NPC1 Promoter Activators | Potency, µM (highest dose often 9.22 µM), most hits filed as activators | Huh7 NPC1 promoter luciferase reporter, 24 h | 320,000 compounds, 2.4% hits; also: nearly all actives have a fitted effect of over 60% in size
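Stably transfected Huh7 (NPC1 promoter→luciferase), 1500 cells/well in Opti-MEM + 10% FBS, 2 h settle, then compound 24 h at 37 °C. Luminescence after 10 min with Amplite reagent.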
Hits are given with their value; 0 = inactive; ? = inconclusive; - = not tested or not shown; [ ] = dose if it differs, or a comment. Hits are enriched below; roughly 9.3% of the tested compounds scored in any of these assays. Calls follow the shape of the dose curve; as a rule, active = well fitted curve in the direction sought with a large enough effect; inconclusive = small, poorly fitted or top-dose-only effect, or another doubt; inactive = no such curve, though single readings can be large; an effect the other way counts as inactive or inconclusive.

SMILES	ELG1 repair inh	ELG1 genotox	FLuc counter	SMN2 splice enh	Rab9 prom act	NPC1 prom act
COc1ccc(-n2nnc3c(SCC(=O)NCc4ccco4)ncnc32)cc1	0	0	9.53µM	0	0	0
Cc1ccc(Nc2nc(COC(=O)C3CC3)cs2)cc1	?	?	4.3µM	?	3.2µM	?
CCCN(C(=O)c1ccco1)c1nnc(-c2cccc(C)c2)s1	0	0	16.9µM	-	?	0
CN(C)c1ccc(NC(=O)c2cccc(N3C(=O)C4C5C=CC(C5)C4C3=O)c2)cc1 (configuration not stated)	?	?	11µM	0	3.2µM	1.8µM
Clc1ccccc1-c1ncc(-c2ccccc2)o1	?	4.6µM	1.3µM	-	2.8µM	2.5µM
CCCS(=O)(=O)N1CC(=O)N(c2ccc(C)c(Cl)c2)C(C)(C(=O)NC2CCCCCC2)C1 (configuration not stated)	-	-	0	-	-	-
CCCc1nnc(NC(=O)c2cc3ccccc3oc2=O)s1	?	0	0[2.3 µM]	0	0	0
Cc1oc(-c2ccccc2F)nc1CSc1nnc(C)n2c1cc1occc12	-	-	0	-	-	-
COCCNC(=O)c1cnn2c(C(F)(F)F)cc(-c3ccc(C)cc3)nc12	5.8µM	0	0	0	0	0
c1ccc(Oc2ccc3ccccc3n2)cc1	?	?	17µM	0	0	0
CCC(=O)Nc1ccc2oc(-c3ccccc3Br)nc2c1	?	?	3µM	10µM	2µM	1.8µM
COc1cn(CC(=O)Nc2ccccc2)c(CN2CCCCC2)cc1=O	-	-	0	-	-	-
CCN1CCN(C(=O)c2cc(COc3ccc(C(C)=O)cc3OC)on2)CC1	?	?	12µM	-	3.2µM	2.2µM
CC1CCc2c(sc3nnn(Cc4ccccc4)c(=O)c23)C1 (configuration not stated)	-	-	0	0	-	-
COc1cccc(C(=O)Nc2cccc(NC(=O)c3ccc(Cl)cc3Cl)c2)c1	-	-	7.6µM	0	-	-
CC(C)CC(=O)Nc1cc2nn(-c3ccccc3)nc2cc1Cl	?	4.6µM	1.5µM	?	1.4µM	1.8µM
CC(C)(C)c1csc(NNC(=O)c2ccc(Br)cc2)n1	0	0	?	0	0	0
COc1ccc(/C=N/Nc2nc3ccccc3s2)cc1O	?	2.3µM	0.24µM	0	?	?
COC(=O)c1cccc(NC(=O)c2onc3c2CCCC3)c1	?	0.82µM	0.85µM	0.79µM	0.32µM	0.4µM
Cc1cc(C(=O)NCCN2CCN(c3cccc(Cl)c3)CC2)n(-c2ccccc2)n1	8.2µM	0	0	0	0	0
O=C(Nc1ccccn1)c1cc(-c2ccc(Cl)s2)nc2ccccc12	?	0	?	-	0	0
O=C(Nc1nccs1)c1ccc(CSc2nnnn2-c2ccccc2)cc1	23µM	0	?	0	0	0
Cc1ccsc1/C=N/NC(=O)c1ccc2nc[nH]c2c1	?	0	?	0	?	0
O=C(NC1CCCCC1)c1ccc(Cn2cc(Br)cn2)o1	0	0	0	0	0	0
O=C(O)CSc1nnc(-c2ccc3c(c2)OCO3)o1	0	0	?	0	0	0
SMILES	ELG1 repair inh	ELG1 genotox	FLuc counter	SMN2 splice enh	Rab9 prom act	NPC1 prom act
Cc1ccsc1/C=N\NC(=O)c1cc(C(C)(C)C)[nH]n1	?	?	12µM	11.2µM	2.82µM	2.82µM
COc1cc(/C=N/NC(=O)c2ccc3nc[nH]c3c2)ccc1O	0	0	?	-	0	0
Cc1cccc(-c2nc3cc(NC(=O)c4ccc(OCC(C)C)cc4)ccc3o2)c1	-	-	0	0	-	-
COc1cc(C(=O)Nc2ccc(C)cn2)c([N+](=O)[O-])cc1OC	0	0	0	0	0	0
CC1(C)Cc2c(sc(NC(=O)C(=O)N3CCCC3)c2C(N)=O)CO1	0	0	0	-	0	0
CC(C)(C)NC(=O)C(c1ccc(-c2ccccc2)cc1)N(C[C@H]1CC[C@@H]([C@@H]2CC[C@H](CO)O2)O1)C(=O)c1ccc(-c2ccccc2)cc1 (some centres not stated)	23.1µM	0	-	-	-	-
CC1(C)Cc2c(c(-c3ccco3)nc3sc4c(NCC5CCCO5)ncnc4c23)CO1 (configuration not stated)	7.3µM	0	0	0	0	0
COc1ccc(NC(=O)Nc2cc(-c3cn4cccnc4n3)ccc2OC)cc1	-	-	?	0	-	-
CCOC(=O)Cc1csc(SCC(=O)c2c(N)n(CC(C)C)c(=O)n(C)c2=O)n1	5.17µM	0	0	0	0	0
COc1ccc2nc(-c3cccc(N)c3)[nH]c2c1	?	?	2.39µM	-	2.51µM	1.58µM
COc1cccc(-n2nc(-c3ccnn3-c3ccc(C)cc3)c(=O)n(C)c2=O)c1	21µM	0	0	0	0	0
O=c1c2ccccc2cnn1-c1ccc(Cl)cc1	?	?	5.4µM	10µM	1µM	1.4µM
CCCCN(C(=O)c1cccs1)C1CCS(=O)(=O)C1 (configuration not stated)	0	0	0	-	0	0
CN(C(=O)CSc1nnc(Nc2ccccc2)s1)c1c(N)n(Cc2ccccc2)c(=O)[nH]c1=O	0	0	0	-	0	0
Nc1c(Cl)c(Cl)nc(C(=O)N/N=C/c2ccco2)c1Cl	0	0	0	-	0	0
Cc1cc(C)nc(N/N=C/c2ccccc2)n1	0	0	0	0	?	0
Cc1ccc(-c2cnc(-c3ccncc3)o2)cc1	?	18µM	6.7µM	22µM	?	?
CS(=O)(=O)c1ccccc1C(=O)Nc1nc2ccccc2[nH]1	0	0	0	-	0	0
CSCCC(NC(=O)OC(C)(C)C)C(=O)Oc1ccc2c(=O)c(-c3ccc4c(c3)OCCO4)coc2c1 (configuration not stated)	?	?	11µM	18µM	0.79µM	1.4µM
Cc1cc(NC(=O)CSc2nc3c(cc2C#N)CCC3)no1	?	4.11µM	?	-	0.501µM	0.501µM
O=C(Nc1cc2c(cc1Br)OCCCO2)c1cccnc1	?	?	?	-	0	0
CCOc1ccc(C(=O)Nc2cccc(C(=O)O)c2)cc1Cl	?	0	0.239µM	0.562µM	?	?
CCOC(=O)c1nn(-c2ccc3c(c2)OCCO3)cc1O	?	8.2µM	3µM	?	2.8µM	2.8µM
CC(C)(C)C(=O)[C@H]1[C@H](c2ccccc2)[C@@]2(N=C(c3ccccc3)OC2=O)C2c3ccccc3C=NN21 (some centres not stated)	?	0	15µM	0	0	0
